# Most compounds without a hit are left out; they make up all but 2.7% or so of the library.
# PAX8 reporter = inhibitors of PAX8-driven TPO luciferase reporter, primary screen, RMG-I cells, single concentration; SteadyGlo, 24 h; inhibition, % at 12.6 µM; hit rate 1.2% among 360,000;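 active = mean replicate inhibition at least 60% with every replicate also reaching 60%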;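 also: luciferase light reporting Pax8 driven TPO promoter activity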
# Env fusion inh = inhibitors of HIV-1 Env-driven cell-cell fusion, primary screen, HeLa-JRFL effector, CEM21 target cells, luciferase; AID 651610, 2012; hit rate 1.1% among 360,000; inhibition, % at 12.3 µM;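 active = mean replicate inhibition score of at least 50 and every replicate individually at or above 50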
# F508del corr = F508del CFTR correction, initial screen, CFBE line, single point; CFBE cells, YFP halide quenching; stimulated with forskolin plus potentiator P3; % fluorescence drop versus neutral controls; activity (quench increase), % at 7.58 µM; hit rate 0.36% among 350,000;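 active = mean added fluorescence quench of at least 8% versus neutral control, with both replicates also reaching 8%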;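 also: cells transiently co-express mutant CFTR-F508del with the halide-sensitive YFP; corrector assay measuring rescue of mutant channel to the surface after 24 h compound exposure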
# INS-1E GSIS act = GLuc luminescence reporter in INS-1E cells, primary screen for activators of glucose-dependent secretion of insulin; INS-1E GLuc reporter insulin secretion, 2-3 h; activation, % at 16.6 µM; hit rate 0.61% among 370,000; AID 743287, 2014;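 active = lowest replicate activation of at least 40%, so every replicate reaches that level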
# EWS-Fli block = EWS/Fli-driven NR0B1 reporter inhibitors, primary screen, A673 cells, NR0B1 luciferase, luminescence, MLPCN library. viability-normalised. inhibition, % at 12.6 µM. hit rate 0.67% among 350,000. AID 651661, 2012;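 active = mean inhibition of at least 50% after viability correction, with every replicate also passing that limit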;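 also: firefly luciferase signal divided by Alamar Blue viability fluorescence both relative to DMSO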
# PGC1a acetyl inh = inhibitors of PGC1a acetylation signal, primary screen, cell-based, U2OS, AlphaScreen, inhibitor mode; hit rate 0.17% among 350,000; inhibition, % at 15.6 µM; AlphaScreen anti-acetyl-lysine; with virally co-expressed GCN5 acetyltransferase;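 active = every replicate shows inhibition of at least 40%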
# DNA binder FP = DNA binders by acridine orange displacement, dose response, counter-screen for EWS/Fli inhibitor project, biochemical, fluorescence polarization, cherry-pick; salmon sperm DNA acridine orange fluorescence polarization; AC35, µM (highest dose often 68 µM); shares compounds with EWS-Fli block; hit rate 2% among 640;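 active = fitted curve reaches a 35% signal fall AC35 below twice the sample's top valid tested dose, actives reach about 48 µM in these data; inactive = the rest, including activity in the rising direction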;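 also: lower polarization ratio signals compound binding to DNA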
# Numbers stand for hits; – = inactive; ? = inconclusive; · = not tested or not shown.
SMILES,PAX8 reporter,Env fusion inh,F508del corr,INS-1E GSIS act,EWS-Fli block,PGC1a acetyl inh,DNA binder FP
O=c1c2ccccc2nc(/C=C/c2cc(Br)ccc2O)n1CCCO,–,–,–,–,53,–,–
CN(C)C(=O)[C@H]1[C@H](CO)[C@H]2Cn3c(ccc(-c4ccccc4F)c3=O)[C@@H]1N2C(=O)c1ccncc1,–,·,–,–,–,·,·
CC(C)(C)C(=O)Nc1ccc(N=Nc2ccccc2)cc1,–,–,–,–,59.2,–,–
C=CCOC(=O)c1sc(NC(=O)c2ccc(OC)cc2)nc1C,–,–,–,–,56,–,–
CN1CCN(C(=O)C[C@@H]2C[C@H]3c4cc(NC(=O)Nc5ccccc5F)ccc4O[C@H]3[C@@H](CO)O2)CC1,–,–,–,–,–,–,·
O=C(O)c1ccc(N/N=C/c2c(F)cccc2Cl)cc1,81.9,–,–,–,74.6,·,–
C=CCN1C(=O)C2C(C(=O)NCc3ccccc3)C3C=CC2(O3)C1C(=O)NC(C)(C)C (stereo unspecified),·,–,·,–,·,–,·
C[C@H]1CN([C@@H](C)CO)C(=O)c2cccc(NC(=O)CCCCCC(=O)Nc3ccccc3N)c2O[C@@H]1CN(C)Cc1ccc2c(c1)OCO2,·,·,–,–,56.8,–,–
O=C(O)c1ccc(N/N=C/c2ccc3c(c2)OCO3)cc1,88.1,70.1,–,–,85.3,–,–
CC(=O)Nc1cc(C(=O)NCc2ccco2)ccc1Sc1ccc(F)cc1,–,–,·,–,85.0,·,–
COc1ccc(-c2ccc(-c3cc(=O)oc4cc(OC)c(OC)c(OC)c34)cc2)cc1OC,–,?,–,–,–,·,·
COc1ccc(Br)cc1C(=O)Nc1cccc(NC(=O)c2ccco2)c1,–,–,·,·,·,–,·
O=C(C[C@H]1C[C@@H]2c3cc(NS(=O)(=O)c4ccc(F)cc4)ccc3O[C@@H]2[C@H](CO)O1)NCc1ccccc1F,–,–,–,–,–,–,·
COc1cc(-c2noc(C)c2C#Cc2nccn2C)cc(OC)c1OC,–,–,–,–,52,–,–
Cc1cccc(/C=C(\c2nc3ccccc3[nH]2)S(=O)(=O)c2ccccc2)c1,106,–,–,–,71,–,–
Oc1[nH]c2ccc(Br)cc2c1N=NC(=S)N1CCOCC1,91.2,–,–,–,57.1,–,–
O=C(O)c1ccccc1C(=O)Nc1cccc([N+](=O)[O-])c1,–,–,–,–,–,·,·
COc1cccc(-c2cc(NC=O)c3ncc(-c4ccc(C(C)=O)cc4)n3c2)c1,–,–,–,–,51.8,–,–
COc1ccc(OC)c(-c2nnc3n2N=C(c2ccc(OC)c(OC4CCOC4)c2)CS3)c1 (stereo unspecified),96.8,–,–,·,59.1,–,–
C[C@@H]1CN([C@H](C)CO)S(=O)(=O)c2ccc(C#CC(C)(C)O)cc2O[C@H]1CN(C)Cc1ccc(-c2ccccc2)cc1,·,–,–,–,58,–,–
Cc1cc(C(=O)CN2C(=O)c3ccccc3S2(=O)=O)c(C)n1C(C)C,71,91,–,–,73,·,–
CCOc1ccc(OCC(O)CNC2CCN(Cc3ccccc3)CC2)cc1 (stereo unspecified),–,–,·,–,–,–,·
CC(C)CN(C(=O)COC(=O)C12CC3CC(CC(Cl)(C3)C1)C2)c1c(N)n(Cc2ccccc2)c(=O)[nH]c1=O,–,–,–,–,–,–,·
O=c1c2ccccc2nc(/C=C/c2cccc([N+](=O)[O-])c2)n1CCO,–,–,–,–,–,·,·
O=C(CN1C(=O)S/C(=C\c2ccccc2)C1=O)NNC(=O)c1ccccc1O,·,–,·,–,·,·,·
SMILES,PAX8 reporter,Env fusion inh,F508del corr,INS-1E GSIS act,EWS-Fli block,PGC1a acetyl inh,DNA binder FP
COCC#Cc1cnc2c(c1)C(=O)N([C@H](C)CO)C[C@H](C)[C@H](CN(C)S(=O)(=O)c1cn(C)cn1)O2,·,–,–,–,–,–,·
CCC/C=C/c1ccc(CN2C(C)C(=O)N(Cc3cn(CC4CCCCC4)nn3)CCS2(=O)=O)cc1 (stereo unspecified),–,–,–,–,–,–,·
O=c1[nH]c(=O)n(C2C[C@H](O)[C@@H](CO)O2)cc1C(F)(F)F (stereo partly specified),–,–,–,–,62,–,–
COc1ccc(/C=C/C(=O)c2cc(F)ccc2OC(=O)c2ccccc2OC)cc1OC,85,–,–,–,59,·,–
C[C@@H]1CCCCO[C@@H](CN(C)CC2CC2)[C@H](C)CN([C@@H](C)CO)C(=O)c2cc(NC(=O)Nc3ccc(F)cc3)ccc2O1,–,–,–,–,–,–,·
N#CC1C=Cc2c(ccc3ccccc23)N1C(=O)c1ccccc1 (stereo unspecified),–,–,–,–,66,·,–
Cc1ccc(S(=O)(=O)Nc2ccc3c(c2)C(=O)N([C@H](C)CO)C[C@H](C)[C@@H](CN(C)Cc2ccc(C(F)(F)F)cc2)OCCCC[C@H](C)O3)cc1,97,–,–,–,69,–,–
CCCc1nc2ccc(NC(=O)c3cccs3)cc2c(=O)n1Cc1ccccc1Cl,–,–,·,–,60.2,·,–
CC(=O)Nc1cc(C(=O)NCc2ccco2)ccc1Sc1ccc(Cl)cc1,–,–,·,·,–,·,·
Cc1ccc(S(=O)(=O)n2cc(-c3ccccc3)c(N)n2)cc1,·,–,·,–,·,–,·
C[C@@H]1CCCCO[C@@H](CN(C)S(=O)(=O)c2cn(C)cn2)[C@H](C)CN([C@H](C)CO)C(=O)c2cc(NC(=O)CCC(F)(F)F)ccc2O1,–,–,–,–,–,·,·
COc1ccccc1C(CCNCc1ccc(N(C)C)cc1)c1ccc(OC(C)C)cc1 (stereo unspecified),–,55,–,–,60,–,–
Cc1ccc(C(C(=O)NCc2ccco2)N(C(=O)CNC(=O)c2cccs2)c2c(C)cc(C)cc2C)cc1 (stereo unspecified),·,·,–,–,55.5,–,–
COc1cccc(S(=O)(=O)N2CCCCN3[C@H](C2)[C@@H](c2ccc(C#CC(C)C)cc2)[C@@H]3CO)c1,–,·,–,–,–,–,·
CCCC#Cc1ccc2c(c1)[C@@H]1[C@@H](CCN1C(=O)C1CCCCC1)[C@@H](CO)N2,·,·,–,–,·,–,·
CCCN1C/C(=C/c2ccc3c(c2)OCO3)C(=O)/C(=C/c2ccc3c(c2)OCO3)C1,–,–,·,·,64,–,–
CCS(=O)(=O)N1CC2(C1)[C@H](c1ccccc1)[C@H](CO)N2C(=O)c1ccccc1,–,·,–,–,–,–,·
CCCN(C)C[C@H]1Oc2ncc(-c3ccccc3)cc2C(=O)N([C@@H](C)CO)C[C@H]1C,–,–,–,·,56.0,–,–
COc1ccc(C#Cc2ccc3c(c2)O[C@H](CN(C)S(=O)(=O)c2ccccc2F)[C@@H](C)CN([C@@H](C)CO)S3(=O)=O)cc1,–,–,–,–,–,–,·

# Screening data (PubChem BioAssay)
